# Only some compounds are listed: those with a hit (about 19% of all), similar ones and a draw of the others.
# DT40 TDP1 no CPT: qHTS for Inhibitors of human tyrosyl-DNA phosphodiesterase 1 (TDP1): qHTS in cells in absence of CPT | Potency, µM (series often up to 46.2 µM), for the others: top-dose activity change, negative = growth inhibition, hits mostly inhibitors | 420,000 tested, 15% active | DT40 Tdp1-/- hTDP1 cells, no CPT, ATP luminescence, 48 h | AID 686978, 2013; note: potency is the fitted concentration of half-maximal effect; % is set by controls: 0 for no effect and ±100 for the full control effect; nearly all actives have a fitted effect of over 55% in size
#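 DT40 Tdp1-/-;hTDP1 cells, no CPT (DMSO vehicle only), 400 cells/well; compounds pin-transferred; ≥48 hr, 37 °C; CellTiter-Glo 30 min RT dark, luminescence read.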
# TGFb inhibitor: inhibitors of TGF-b signaling | HepG2 CAGA-GFP TGF-b/SMAD3 reporter, GFP fluorescence, 18 h; TGF-beta stimulated, 500 pg/mL final | Potency, µM (top dose mostly 46.1 µM), inactives show at the top dose activity, negative = inhibition, usual class: inhibitors | 410,000 tested, 1.2% active | AID 588855; note: potency is the fitted concentration of half-maximal effect; % is set by controls: 0 for no effect and ±100 for the full control effect; nearly all actives have a fitted effect of over 65% in size
#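 Cell-based qHTS in HEPG2 carrying a CAGA-GFP Smad reporter; compounds added before 500 pg/mL final TGF-beta, 18 h incubation at 37 degrees C, GFP fluorescence quantified per cell by imaging cytometry.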
# TDP1 cell CPT: growth inhibition of DT40 Tdp1-/-;hTDP1 cells with camptothecin (screen for TDP1 inhibitors); chicken DT40 Tdp1-/-;hTDP1 cells + 20 nM CPT, ATP luminescence, 48 h; Potency, µM (titrated, usually from 46.2 µM), for the others: at the top dose activity change, negative = growth inhibition, usual class: inhibitors; 420,000 tested, 12% active; AID 686979; note: potency is the fitted concentration of half-maximal effect; % is set by controls: 0 for no effect and ±100 for the full control effect; nearly all actives have a fitted effect of over 55% in size
#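 Cell growth measured by CellTiter-Glo luminescence after a minimum 48 h, 37 C compound exposure with 20 nM CPT in Tdp1-knockout DT40 cells stably expressing hTDP1, seeded 400/well; qHTS titration format.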
# IL1B secr inh: blocks inflammasome-driven IL-1 beta release; THP-1 LPS/ATP IL-1B secretion, AlphaLISA, 16 h; active compounds read low; activity change, % at 57.5 µM; 360,000 tested, 4.7% active; AID 743279; in the data active = activity change below about -50%; inconclusive = mostly about -30% to -49%; note: % is set by controls: 0 for no effect and ±100 for the full control effect
#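 Secreted IL-1B measured by AlphaLISA bead assay after 16 h compound exposure of THP-1 cells; compounds (final up to 57.5 uM) added 1 h before LPS (250 ng/mL) and ATP (1.25 mM) stimulation; lower signal means less secretion.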
# HepG2 viability: kills HepG2 cells in TGF-b inhibitor counter-screen | HepG2 CAGA-GFP viability, ATP luminescence, 18 h | Potency, µM (titrated, usually from 46.1 µM), without a hit: at the highest dose activity change, negative = cytotoxicity, actives largely listed as cytotoxic | 410,000 tested, 0.76% active; note: potency is the fitted concentration of half-maximal effect
#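 CellTiter-Glo luminescence gave cytotoxicity after 18 hours at 37 degrees C. The cells were HepG2 CAGA-GFP in 1% FBS DMEM, stimulated with 500 pg/mL TGF-beta after compound addition. %Activity was normalised to no-cell wells (complete cell-killing) and DMSO (no toxicity), and curves were fitted and classified.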
# S-ASM inh: blocks human secretory acid sphingomyelinase; P17405; Potency, µM (doses to about 57.5 µM), inactives show at the top dose activity change, negative = inhibition, actives largely listed as inhibitors; AID 504937; placental ASM, HMU-PC fluorogenic substrate, 60 min; 340,000 tested, 0.006% active; note: potency is the fitted concentration of half-maximal effect
# Target sequence (P17405 47-631 limits assumed): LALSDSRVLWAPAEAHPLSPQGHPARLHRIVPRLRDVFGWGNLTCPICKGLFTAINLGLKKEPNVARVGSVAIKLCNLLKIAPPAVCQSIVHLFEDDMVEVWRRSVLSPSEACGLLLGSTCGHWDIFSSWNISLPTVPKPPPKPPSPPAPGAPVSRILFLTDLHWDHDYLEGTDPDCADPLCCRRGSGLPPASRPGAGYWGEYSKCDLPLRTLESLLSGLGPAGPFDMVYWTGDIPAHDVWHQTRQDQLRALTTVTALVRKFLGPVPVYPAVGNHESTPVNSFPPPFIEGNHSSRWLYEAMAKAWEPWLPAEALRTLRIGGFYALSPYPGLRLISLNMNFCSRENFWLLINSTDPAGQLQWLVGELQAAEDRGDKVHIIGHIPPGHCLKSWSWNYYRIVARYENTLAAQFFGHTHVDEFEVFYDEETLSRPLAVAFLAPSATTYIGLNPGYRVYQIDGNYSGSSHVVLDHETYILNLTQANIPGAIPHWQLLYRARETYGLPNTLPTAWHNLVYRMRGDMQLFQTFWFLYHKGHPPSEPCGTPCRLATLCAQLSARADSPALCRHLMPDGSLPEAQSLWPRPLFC
#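 Human placenta-derived ASM enzyme was preincubated with compound for 10 minutes at room temperature, then given fluorogenic substrate HMU-PC0 (9 uM final) for 60 minutes at 37 °C; a pH 10 stop preceded fluorescence reading at Ex 386/Em 447 nm.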
# The depositor's hits bear a star; ? = inconclusive; · = not tested or not shown. Unless noted, calls come from the whole dose curve; as a rule, active = well fitted curve in the direction sought with a large enough effect; inconclusive = small, poorly fitted or top-dose-only effect, or another doubt; inactive = no such curve, though single readings can be large; an effect the other way counts as inactive or inconclusive.
SMILES,DT40 TDP1 no CPT,TGFb inhibitor,TDP1 cell CPT,IL1B secr inh,HepG2 viability,S-ASM inh
C[C@@H]1CN([C@@H](C)CO)C(=O)CCCn2nncc2CO[C@H]1CN(C)S(=O)(=O)c1cn(C)cn1,11%,9%,12%,6,0%,·
Cc1cccc(N2C(=O)c3ccc(C(=O)Nc4c[nH]c(=O)[nH]c4=O)cc3C2=O)c1,27%,18%,-7%,3,-4%,0%
C[C@@H]1CN([C@H](C)CO)C(=O)c2cc(NC(=O)Nc3ccc(F)cc3)ccc2O[C@@H](C)CCCCO[C@H]1CN(C)S(=O)(=O)c1ccc(Cl)cc1,?,?,26µM*,·,-3%,·
NC(=O)c1ccc(NCC2COc3ccccc3O2)c([N+](=O)[O-])c1 (stereo not drawn),?,6%,-25%,-10,21%,-7%
CCCS(=O)(=O)NC(=O)C1(C)CCCN(C(=O)c2sccc2C)C1 (stereo not drawn),2%,12%,-12%,18,3%,·
CCN(CC)CCNc1ccc(CO)c2oc3ccccc3c(=O)c12,8.2µM*,?,8.2µM*,-55*,-55%,·
C[C@@H]1CC[C@H](O)/C=C/C(=O)O[C@H](C)CC[C@H](O)/C=C/C(=O)O1,5.2µM*,?,5.2µM*,-4,-28%,1%
CCOc1ccc(S(=O)(=O)Nc2ccc3c(c2)n(C)c(=O)n3C)cc1,7.3µM*,12%,?,13,-20%,3%
CN(C)CCOc1ccc(C(C)(C)c2ccccc2)cc1,?,-12%,?,4,48%,3%
CC(=O)Nc1cccc(Oc2ncnc3scc(-c4ccc(C(C)C)cc4)c23)c1,1.2µM*,?,1.3µM*,-52*,-9%,?
CCOc1ccc(C(=O)NCCS(=O)(=O)N2CCN(c3ccccc3F)CC2)cc1OCC,?,3%,-3%,·,-12%,·
CN(Cc1cn(C)nc1-c1ccc(Oc2ccccc2)cc1)Cc1cnc2ccccn12,21µM*,?,?,-5,-65%,2%
CCc1nnc(N/N=C\c2ccc(OC(C)=O)c(OC)c2)n1N,17%,?,-19%,-8,-90%,7%
Cc1cc(C)cc(OCC(O)Cn2nc(C)cc2C)c1 (stereo not drawn),-7%,12%,-3%,9,4%,-3%
N#C/C(=C(/O)COC(=O)CSc1ccc2ccccc2c1)c1nc2ccccc2[nH]1,2.9µM*,-1%,5.2µM*,-105*,3%,14%
Cc1ccc(OCC(=O)N/N=C\c2ccc(-c3cccc(C(=O)O)c3)o2)c(C)c1,-19%,?,-9%,0,-24%,2%
CCCN1CNc2c(c(=O)[nH]c(=S)n2CCC(C)C)C1,?,·,-22%,·,·,·
N#C/C(=C\C1=C(N2CCOCC2)C(=C/c2cccc([N+](=O)[O-])c2)/CC1)C(=O)Nc1ccccc1F,10µM*,-8%,9.2µM*,0,-14%,?
O=C(NNC(=O)c1ccccc1O)c1ccc(Cl)c(S(=O)(=O)N2CCc3ccccc32)c1,21µM*,-25%,21µM*,97,-8%,-14%
O=C(CCn1cnnn1)NC1CCCN(Cc2ccccc2F)C1 (stereo not drawn),3%,-17%,-15%,0,-6%,4%

# Screening data: PubChem, National Center for Advancing Translational Sciences (NCATS)
